Only some compounds are listed: those with a hit (about 8.2% of all), similar ones and a draw of the others.
KB-V1 MDR tox: kills drug-selected multidrug resistant KB-V1 cells. KB-V1 MDR cells viability, CellTiter-Glo, 72 h. Potency, µM (doses to about 46.1 µM), hits mostly cytotoxic. 3.4% of 400,000 active. AID 1347076; further: nearly all actives have a fitted effect of over 60% in size
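KB-V1 cells (P-gp-expressing MDR subline of KB-3-1) in phenol-red-free DMEM with 10% FBS were exposed to library compounds over a concentration series for 72 h at 37 degrees C. Viability read by CellTiter-Glo luminescence; concentration-effect curves fitted after normalization.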
KB-3-1 cytotox: KB-3-1 parental cell cytotoxicity; KB-3-1 viability, CellTiter-Glo ATP luminescence, 72 h; Potency, µM (titrated, usually from 46.1 µM), most hits filed as cytotoxic; 1.4% of 400,000 active; AID 1347075; further: nearly all actives have a fitted effect of over 60% in size
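Parental KB-3-1 viability, qHTS format: 72 h compound exposure, 37 °C; CellTiter-Glo; media-only wells and DMSO plates as controls; concentration-effect fits on corrected data.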
MCF10A rerep: inducers of DNA re-replication in MCF 10A breast cells | MCF 10A DNA re-replication, Hoechst nuclear intensity, 48 h | Potency, µM (series often up to 46.1 µM), most hits filed as activators | 2.9% of 350,000 active | AID 624296; further: nearly all actives have a fitted effect of over 50% in size
SW480 rerep: inducers of DNA re-replication in SW480 colon cancer cells; SW480 DNA re-replication, Hoechst DNA content imaging, 48 h; Potency, µM (titrated, usually from 46.1 µM), actives largely listed as activators; 1.8% of 340,000 active; further: nearly all actives have a fitted effect of over 55% in size
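DNA re-replication was detected as more nuclei of elevated Hoechst intensity after 48 hr exposure to compound (23 nL pinned per well of 250 cells).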
ELG1 DNA repair: ELG1-dependent DNA repair inhibition. HEK293T ELG1-luciferase reporter, luminescence, 16 h; DNA damage induced by 5-fluorouridine. Potency, µM (series often up to 46.1 µM), hits mostly inhibitors. 2.3% of 330,000 active. AID 504467; further: nearly all actives have a fitted effect of over 55% in size
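In this reporter screen, reduction of luminescence relative to DMSO vehicle indicated activity. Compounds and 5-fluorouridine were added together to 2,000 cells per well, incubated for 16 hr at 37 °C, then developed with ONE-Glo.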
A number is an active result; 0 = inactive; ? = inconclusive; - = no result given; [ ] = another dose, or the depositor's remark. The call rests on the fitted dose curve; in most records, active means well fitted curve in the direction sought with a large enough effect; inconclusive means small, poorly fitted or top-dose-only effect, or another doubt; inactive means no such curve, though single readings can be large; an effect the other way counts as inactive or inconclusive.

SMILES	KB-V1 MDR tox	KB-3-1 cytotox	MCF10A rerep	SW480 rerep	ELG1 DNA repair
S=c1[nH]cnc2scc(-c3ccc(Br)cc3)c12	?	?	?	12µM	?
COC(=O)c1c(NC(=O)Cc2cccs2)sc(C(=O)N2CCCCC2)c1C	16.4µM	0	0	0	25.9µM
Cc1ccc(Nc2nc(NCc3ccco3)nc3nccnc23)cc1Cl	0	?	-	-	-
COc1cccc(/C=N/Nc2nc(Nc3ccc([N+](=O)[O-])cc3)nc(N3CCCC3)n2)c1O	?	16.4µM	0	5.8µM	6.51µM
COc1ccc(CCNC(=O)c2cc3c(=O)n(C)c4ccccc4c3s2)cc1OC	0	0	-	-	-
Cc1nn(CCCC(=O)Nc2cc(Oc3ccccc3)cc([N+](=O)[O-])c2)c(C)c1[N+](=O)[O-]	8.2µM	?	?	0	?
Cc1[nH]c2ccccc2c1C1=NNC(=Nc2ccc(F)cc2)SC1	0	?	21µM	?	?
Cc1cc(C)c2[nH]c(=O)c(C(c3nnnn3C(C)(C)C)N3CCN(C(=O)c4ccco4)CC3)cc2c1 (stereo unspecified)	0	0	0	0	?
COc1cc2c(cc1OC)C1(Nc3c-2c(-c2ccccc2)nn3-c2ccccc2)C(=O)Nc2ccccc21 (stereo unspecified)	?	?	?	5.2µM	?
COC(=O)/C=C1\OCc2c(F)cccc21	0	0	-	-	-
CCOCCCNC(=O)/C(C#N)=C/c1ccc(Cl)c([N+](=O)[O-])c1	?	?	18µM	0	?
O=C(N/N=C/c1c[nH]c2ccccc12)c1ccc2c(c1)OCCO2	?	0	16.4µM	?	?
COc1ccc(-c2cc(-c3ccccc3)c(C#N)c(S(C)=O)n2)cc1 (stereo unspecified)	0	?	5.17µM	?	0
CC(=O)Oc1cc2c3c(c1)/C(=C1/SC(=S)NC1=O)C(=O)N3C(C)(C)C=C2C	0	0	0	0	0
CN1CCN(C(=O)c2ccc(N(Cc3ccc(Cl)cc3)S(C)(=O)=O)cc2)CC1	0	0	5.8µM	?	0
CCCNC(=O)C1(C)CCN(Cc2ccc(C(=O)OCC)cc2)C1 (stereo unspecified)	0	0	-	-	-
COc1ccc(OC)c(NC(=O)CSC2=C(C#N)C(c3ccco3)C3=C(CCCC3=O)N2)c1 (stereo unspecified)	0	0	?	16µM	?
O=S(=O)(Nc1cccc(-c2ccc3nncn3n2)c1)c1cccc(F)c1	0	0	0	0	0
Cc1ccc(-n2cnc3c(=O)[nH]cnc32)cc1[N+](=O)[O-]	?	?	0	0	-
CN(/N=C/c1ccc(N(C)C)cc1)C1=NS(=O)(=O)c2ccccc21	0	?	8.2µM	7.3µM	0
CCN(CC)c1ccc(NC(=O)C2CCN(S(=O)(=O)c3ccc4c(c3)oc(=O)n4C)CC2)c(C)c1	0	0	-	-	-
COc1ccc(Br)cc1C1NC(c2ccc3c(c2)OCO3)=CC(c2ccccc2O)N1 (stereo unspecified)	?	0	-	-	-
COCCCn1c2nc3ccccc3nc2c2c(=O)n(-c3ccccc3OC)cnc21	0	0	0	0	?
Cn1c(-c2c(N)n(CCCc3ccccc3)c3nc4ccccc4nc23)nc2ccccc21	9.2µM	?	?	16µM	?
Cc1cc(C)nc(N2CCN(c3nc(-c4ccccc4)nc4c3oc3ccccc34)CC2)n1	0	0	0	0	-
SMILES	KB-V1 MDR tox	KB-3-1 cytotox	MCF10A rerep	SW480 rerep	ELG1 DNA repair
CCc1ccc2[nH]c(=O)c(C3C(C#N)=C(N)Oc4c3ccc3cccnc43)cc2c1 (stereo unspecified)	2.31µM	?	?	?	11.6µM
CC(C)C(OC(=O)c1oc2ccccc2c1CSC1CCCCC1)C(=O)NC(N)=O (stereo unspecified)	-	-	-	-	0
CCN(CC)S(=O)(=O)c1ccc(Cl)c(C(=O)Nc2cc(C)nn2-c2ccccc2)c1	?	0	0	0	?
Cc1ccc(S(=O)(=O)n2nc(-c3ccco3)nc2NCc2ccc(N(C)C)cc2)cc1	0	?	-	-	-
Cc1ccc(OCC(=O)c2cc(C)n(-c3ccccc3)c2C)c([N+](=O)[O-])n1	21µM	8.2µM	?	0	0
CCOc1ccccc1NC(=S)Nc1ncccc1C	20.6µM	18.4µM	18.4µM	?	?
CC(C)CNC(=S)Nc1ccc(Oc2ccccc2)cc1	16µM	21µM	8.2µM	0	0
Cc1cc(C)c2c(CN3CCCCC3)cc(=O)oc2c1	0	0	0	0	0
Nn1c(Cc2cccc3ccccc23)nnc1SCc1c(F)cccc1Cl	?	0	0	0	0
COc1ccc(CN(C)C(=O)c2cccc(NS(=O)(=O)c3ccccc3)c2)cc1F	8.2µM	0	0	0	0
COc1ccc(/C=C2\Sc3ccc(C(=O)NCC4CCCO4)cc3N(C)C2=O)cc1 (stereo unspecified)	0	0	23µM	23µM	0
O=C(NCCN1CCCC1)C(c1ccccc1)c1ccccc1	0	0	23.1µM	?	0
Cc1ccccc1-c1n[nH]nc1C1=CC(=O)C[C@H](c2ccc(F)cc2)C1	0	0	-	-	-
CC1CCC(Nc2nc3c(-c4cccc(C(F)(F)F)c4)nnn3c3ccccc23)CC1 (stereo unspecified)	0	0	-	-	-
Cc1ccccc1Nc1nc(N)nc(CSc2nc3ccccc3s2)n1	16µM	0	0	0	0
Cc1ccc(CNC(=O)Cn2nnc(C(=O)Nc3cccc(C)c3C)c2N)cc1	0	0	0	0	0
Cc1c(Br)c([N+](=O)[O-])nn1CCCC(=O)N1CCN(c2ccccc2)CC1	21µM	?	0	0	0
Cc1ccccc1Nc1nnc(SCC(=O)Nc2ccccc2[N+](=O)[O-])s1	0	0	0	0	?
Cc1ccc(S(=O)(=O)N2CCOCC2)cc1C(=O)OCC(=O)NC1CCCC1	0	0	0	0	0
O=C(NC(=S)Nc1ccc(N2CCOCC2)cc1)c1ccc2c(c1)OCCO2	?	0	0	?	?
COc1ccc(-c2nc(C)c(CCNC(=O)c3cccs3)s2)cc1	8.2µM	0	-	-	-
Cc1ccc(Nc2c(-c3ccc(N4CCOCC4)cc3)nc3ncccn23)c(C)c1	0	?	0	0	12µM
Cc1cccc[n+]1CCCCCCCCCC[n+]1ccccc1C	0	1.46µM	0	0	?
COC(=O)C1=C(C)N(CCc2ccccc2)C(=O)C1(NS(=O)(=O)c1ccc(NC(C)=O)cc1)C(F)(F)F (stereo unspecified)	0	0	14.6µM	3.26µM	0
Cc1ccc(NC(=O)c2ccc(OC(=S)N3CCOCC3)cc2)cc1	6.5µM	0	0	0	?

Compound activity (PubChem)
